Test results as given in PubChem BioAssay AID1159580 (chemical genetic matrix, 2015).
In all, about 5,500 compounds went through this assay and about 2,000 (36%) were called active. About 18% were inconclusive and are not listed. Cut-off read from the data, not from the text of the source: active = normalized growth mostly below about 0.91 (no sharp cut-off); inconclusive = no clear call, values can overlap the other calls; inactive = mostly above about 0.92. The list shows a part of the results.

Assay: chemical genetic growth profiling, strain panel (AID 1159580);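 note: tested at 20 µM; growth read once vehicle control cultures reached saturation at 30 °C; 1 = growth at the plate median or of vehicle wells; lower values mean less growth of the strain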
Conditions: S. cerevisiae deletion strains, growth OD

Measured: normalized growth

Nc1ccc(C(=O)/C(=C\c2cccc([N+](=O)[O-])c2)C(=O)c2ccc(-c3ccccc3)cc2)cc1
inactive: locus YAL013W, strain DEP1, hits give low values 0.99 | locus YBR229C, strain ROT2, hits give low values 0.984 | locus YDL101C, strain DUN1, hits give low values 0.997 | locus YDR150W, strain NUM1, hits give low values 0.975 | locus YEL061C, strain CIN8, hits give low values 0.999 | locus YGR078C, strain PAC10, hits give low values 0.997 | locus YHR030C, strain SLT2, hits give low values 0.869 | locus YHR087W, strain rtc3, hits give low values 0.993 | locus YJL187C, strain SWE1, hits give low values 1 | locus YJR043C, strain POL32, hits give low values 0.979 | locus YJR075W, strain HOC1, hits give low values 0.997 | locus YKL190W, strain CNB1, hits give low values 0.997 | locus YLR039C, strain RIC1, hits give low values 1 | locus YLR058C, strain SHM2 (second series), hits give low values 0.987 | locus YLR085C, strain ARP6, hits give low values 0.877 | locus YLR262C, strain YPT6, hits give low values 0.915 | locus YML094W, strain GIM5, hits give low values 0.993 | locus YMR219W, strain ESC1, hits give low values 0.988 | locus YMR263W, strain SAP30, hits give low values 1.01 | locus YNL153C, strain GIM3, hits give low values 0.966 | locus YNL298W, strain CLA4 (second series), hits give low values 0.936 | locus YNL322C, strain KRE1, hits give low values 0.971 | locus YNR030W, strain Alg12, hits give low values 0.955 | locus YPL055C, strain LGE1, hits give low values 1 | locus YPL241C, strain CIN2, hits give low values 0.949 | locus YPR135W, strain CTF4, hits give low values 0.945
